Screens: PubChem, several laboratories
tim23-1 inh – tim23-1 yeast growth inhibition. S. cerevisiae tim23-1 growth, BacTiter-Glo luminescence, 24 h. inhibition, % at 20 µM. 1.3% of 330,000 active;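 active = growth inhibition of the mutant yeast at or above 50%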;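 also: temperature-sensitive mutant grown at 25 °C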
TIM10 inh – inhibits growth of TIM10 yeast strain; S. cerevisiae TIM10 strain growth, BacTiter-Glo luminescence, 24 h; inhibition, % at 10 µM; 1.4% of 330,000 active;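 active = inhibition of 40% or more at the single tested concentration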;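 also: wild-type TIM10 isogenic control strain grown at permissive 25 °C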
V-ATPase pH – alters yeast V-ATPase proton transport; S. cerevisiae, pHLuorin cytosolic pH fluorescence; response, % at 10 µM; 0.37% of 350,000 active; AID 504577; in the data active = response mostly above about 7.3%, no sharp cut-off; inactive = mostly below about 5.4%; also: actives read high
PfHsp90 set2 – inhibits growth of yeast expressing Plasmodium falciparum Hsp90 | S. cerevisiae expressing PfHsp90, BacTiter-Glo ATP, 48 h; yeast lacking PDR1 and PDR3 efflux regulators | inhibition, % at 9.4 µM | 0.32% of 310,000 active | AID 504621;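 active = every replicate shows inhibition above about 80%, whatever the replicate mean, limit read from the data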
SKKanGAS inh – blocks kanamycin growth of S. pyogenes SKKanGAS strain; 1.3% of 300,000 active; inhibition, % at 7.5 µM; BacTiter-Glo, 6 h;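 active = mean replicate score, as percent of positive control median, at least 50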;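 also: strain carries kanamycin resistance gene driven by streptokinase promoter and grows in 40 µg/ml kanamycin; loss of luminescence reflects streptokinase promoter inhibition or plain growth inhibition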
tim10-1 inh – tim10-1 yeast growth inhibition. S. cerevisiae tim10-1 ts strain growth, BacTiter-Glo, 24 h. inhibition, % at 20 µM. 2.2% of 330,000 active. AID 463190;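 active = inhibition of at least 40%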;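 also: mutant grown at 25 °C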
tim10-1 conf – confirmation of tim10-1 mutant yeast growth inhibitors; shares compounds with tim10-1 inh; 56% of 7,400 active; S. cerevisiae tim10-1 ts strain growth, BacTiter-Glo, 24 h; inhibition, % at 20 µM;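 active = inhibition of yeast growth at or above a set limit in either of two repeat tests at 20 µM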;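 also: tim10-1 mutant grown at permissive 25 °C to find synthetic lethal compounds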
Numbers stand for hits; i = inactive; nt = no result given. In the library only some 4.6% were active in any assay of this set; here they are far more common.

SMILES	tim23-1 inh	TIM10 inh	V-ATPase pH	PfHsp90 set2	SKKanGAS inh	tim10-1 inh	tim10-1 conf
Oc1c(C(c2ccccc2)N2CCCCC2)ccc2ccccc12 (stereo not drawn)	nt	nt	i	nt	nt	nt	nt
CCOC(=O)c1ccc(N2C(=O)CC(N3CCC(Nc4ccc(F)cc4)CC3)C2=O)cc1 (stereo not drawn)	i	i	i	128	i	57	50
O=[N+]([O-])C1C(c2ccccc2)=NOC1c1ccccc1O (stereo not drawn)	i	i	i	i	i	i	nt
OCCCNc1ncnc2scc(-c3ccc(Cl)cc3)c12	i	i	i	i	i	i	nt
Cc1ccc(C(=O)Nc2nc3ccc(S(C)(=O)=O)cc3s2)o1	i	i	i	nt	i	43.7	38.0
COC(=O)c1cccc(CSc2nc(-c3ccccc3)c(C#N)c(=O)[nH]2)c1	i	i	i	i	i	47	i
CC(C)OC(=O)/C(C#N)=C/c1c[nH]c2ccccc12	i	i	i	i	i	42	i
CCCOc1ccc(NC(=O)CC2C(=O)N(CC)C(=S)N2Cc2cccs2)cc1 (stereo not drawn)	i	i	i	i	i	49.6	34.9
Cc1ccc(-c2cc(-c3ccc(F)cc3)nc(N)c2C#N)o1	i	i	i	i	i	i	nt
COc1ccc(C2(O)CC3CCC(C2)N3c2cc(C)nc(-c3ccccc3)n2)cc1 (stereo not drawn)	i	i	i	i	i	42	32
c1ccc(-n2nnnc2-c2cccc3ccccc23)cc1	nt	nt	i	nt	nt	nt	nt
C/C(=N\NC(=O)c1cc2c(s1)CCC(C)C2)c1ccncc1 (stereo not drawn)	i	i	i	i	i	53.8	32.2
CC1=C(C(=O)O)N2C(=O)C(NC(=O)c3nn(C)cc3Cl)C2SC1 (stereo not drawn)	i	i	i	i	i	i	nt
COc1cccc(Nc2nc(-c3ccccc3O)nc3ccccc23)c1	i	i	i	i	i	i	nt
CC(OC(=O)/C=C/c1ccccc1)C(=O)Nc1cccc(C#N)c1 (stereo not drawn)	i	i	i	i	i	i	nt
COc1ccccc1NC(=O)c1sc2nc(-c3ccco3)ccc2c1N	i	i	i	nt	i	i	nt
COc1ccc(/C(N)=N/OC(=O)CCC2CCCC2)cc1OC	i	i	i	i	i	46	37
CCOC(=O)C1=C(COC(=O)c2ccco2)NC(=O)NC1CC (stereo not drawn)	i	i	i	i	nt	i	nt
CCOc1ccc(-n2c(SCC(=O)NCc3ccco3)nc3ccccc3c2=O)cc1	i	i	i	i	i	i	nt
CNc1cc(C)nc(-n2nc(C)cc2C)n1	i	i	i	i	i	i	nt
COc1ccc(-c2nn(-c3ccccc3)cc2C(=O)NC2CCCCC2C)cc1 (stereo not drawn)	i	i	i	i	i	i	nt
CC1CCCC2(C1)NC(=S)N(c1ccccc1)N2 (stereo not drawn)	i	i	i	i	i	55.1	i
CCOC(=O)C1CCN(C(=O)CN(Cc2ccc(Cl)cc2)S(C)(=O)=O)CC1	i	i	i	i	i	97	i
O=C1CC(N2CCC(c3nc4ccccc4o3)CC2)C(=O)N1c1ccc(F)cc1 (stereo not drawn)	i	i	i	i	i	i	nt
CCOC(=O)c1c(NC(=O)CSc2nnc(CNc3ccc(OC)cc3)n2C)sc(C)c1C	i	i	i	nt	i	41	i
SMILES	tim23-1 inh	TIM10 inh	V-ATPase pH	PfHsp90 set2	SKKanGAS inh	tim10-1 inh	tim10-1 conf
O=C(Nc1cccc(NC(=O)c2ccc(Br)o2)c1)c1ccccc1	i	i	i	i	i	i	nt
CSc1ncccc1C(=O)OCC(=O)c1[nH]c(C)c(C(C)=O)c1C	i	i	i	nt	nt	i	nt
CC(Oc1cccc(Cl)c1)C(=O)Nc1ccc(S(=O)(=O)N(C)C2CCN(C)CC2)cc1 (stereo not drawn)	i	i	i	i	nt	i	nt
Cc1ccc(-c2cc(-c3ccccc3)c(C#N)c(N)n2)o1	i	i	i	i	i	50.0	i
N/C(Cc1ccc([N+](=O)[O-])cc1)=N\OC(=O)COc1ccccc1Cl	i	i	i	i	i	i	nt
CC1CC(C)CN(S(=O)(=O)CCNC(=O)c2ccc3c(c2)OCO3)C1 (stereo not drawn)	i	i	i	i	i	i	nt
COc1ccc(C(=O)Nc2ccc(Cl)c(S(=O)(=O)Nc3ccccc3OC)c2)cc1	i	i	i	i	i	41	i
COc1ccc(CC(=O)N/N=C/c2ccc(Cl)s2)cc1OC	i	i	i	i	i	50	i
O=C(NCc1ccccc1)c1nc(-c2cccs2)no1	i	i	i	i	nt	40	38
Cc1c2c(nc3ccccc13)CCC(C(C)(C)C)C2 (stereo not drawn)	i	i	i	i	i	42	i
COc1ccccc1NC(=O)c1ccc(COc2ccccc2OC)o1	i	i	i	i	i	41	i
O=C(Nc1ccnn1C1CCN(Cc2c[nH]c3ccccc23)CC1)c1ccccc1	i	i	i	i	i	i	nt
O=C(Cn1c(=O)c2cccn2c2cccnc21)N1CCN(c2ccc(Cl)cc2)CC1	i	i	i	i	i	43	i
O=C(Nc1cccc(C(F)(F)F)c1)c1cccnc1N1CCN(CCO)CC1	i	i	i	i	i	i	nt
CCOC(=O)C1=NN(C(=O)Cc2ccccc2)C(O)(c2ccc(Cl)cc2)C1 (stereo not drawn)	i	i	i	i	i	42.5	31.7
O=C1CC(N2CCCCCC2)C(=O)N1c1ccc(F)cc1 (stereo not drawn)	i	i	i	nt	i	54	45
COc1cc(/C=C/C(=O)c2cccc([N+](=O)[O-])c2)cc(OC)c1OC	i	i	i	i	i	53	41
Cc1ccc(S(=O)(=O)c2cc3ccccc3nc2N)cc1	i	i	i	nt	i	i	nt
CCCCCCCCCCCCCCCC(=O)OC(CC(=O)O)C[N+](C)(C)C (stereo not drawn)	i	i	i	108.8	nt	63.9	i
CCc1nnc2c(NCCc3ccccc3)nc3ccccc3n12	i	i	i	i	i	i	nt
CC(C)(C)Nc1nc(SCC(=O)Nc2ccccc2)nc(N2CCOCC2)n1	i	i	i	i	i	46	i
COc1ccc(/C(N)=N/OC(=O)C2CCCCC2)cc1OC	i	i	i	i	i	i	nt
Cc1ccc(/C=N/n2c(-c3ccccc3)n[nH]c2=S)cc1	i	i	i	i	i	i	nt
O=C(c1ccc(F)cc1)N1CCC(C(=O)N2CCN(c3ncccn3)CC2)CC1	i	i	i	nt	nt	i	nt
O=C(/C=C/c1cccs1)Nc1cccc(NC(=O)/C=C/c2cccs2)n1	i	i	i	i	i	40.1	i
CC(C)(C)NC(=S)N/N=C/c1c(Cl)cccc1Cl	i	i	i	i	i	40	i
C[C@@H]1CN([C@H](C)CO)C(=O)CCCn2cc(nn2)CO[C@H]1CN(C)S(=O)(=O)c1ccc2ccccc2c1	nt	nt	i	nt	nt	nt	nt
COc1ccc(-n2cnc3c(N)nc(N)nc32)cc1	nt	nt	i	i	nt	nt	nt
CC(Cc1c[nH]c2ccccc12)C(=O)NCc1ccco1 (stereo not drawn)	i	i	i	i	i	i	nt
O=C(NCCO)c1cccc(Nc2nc(-c3ccccc3)c3cc(Cl)ccc3n2)c1	i	i	i	i	i	45	i
